# Hits are enriched below; roughly 8.8% of the tested compounds scored in any of these assays.
# Lamin A splicing: qHTS Assay for Modulators of Lamin A Splicing; HeLa LMNA splicing GFP/RFP minigene ratio, 48 h; Potency, µM (titrated, usually from 46.1 µM), inactives show at the highest dose ratio change, negative = inhibition, most hits filed as inhibitors; 200,000 tested, 0.01% active; active = well fitted inhibition curve with a large enough effect in the signal ratio, with a control signal flat, not every such curve was filed as active; inconclusive = small, poorly fitted or top-dose-only effect, or effect the other way, or a change in a side signal; the % refers to the signal ratio; note: % is set by controls: 0 for no effect and ±100 for the full control effect
#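 S3 HeLa stable clones carrying a lamin A-EGFP splicing minigene plus DsRed2 were seeded at 600 cells/well in Opti-MEM with 2% FBS, pin-dosed and incubated 48 h at 37°C. Acumen cytometry (488 nm) gave the GFP/RFP total-intensity ratio.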
# HPGD block: qHTS Assay for Inhibitors of HPGD (15-Hydroxyprostaglandin Dehydrogenase); AID 894, 2007; 15-hydroxyprostaglandin dehydrogenase [NAD(+)] (Homo sapiens), P15428; purified HPGD, NADH fluorescence kinetic, PGE2 substrate; 150,000 tested, 4.3% active; Potency, µM, for inactives: at the top dose activity change, negative = inhibition, hits mostly inhibitors; active = well fitted inhibition curve with a large enough effect, not every such curve was filed as active; inconclusive = small, poorly fitted or top-dose-only effect, or another doubt; inactive = no such curve, though single readings can be large or run the other way; note: % is set by controls: 0 for no effect and ±100 for the full control effect
# Target sequence (P15428 whole entry, looked up): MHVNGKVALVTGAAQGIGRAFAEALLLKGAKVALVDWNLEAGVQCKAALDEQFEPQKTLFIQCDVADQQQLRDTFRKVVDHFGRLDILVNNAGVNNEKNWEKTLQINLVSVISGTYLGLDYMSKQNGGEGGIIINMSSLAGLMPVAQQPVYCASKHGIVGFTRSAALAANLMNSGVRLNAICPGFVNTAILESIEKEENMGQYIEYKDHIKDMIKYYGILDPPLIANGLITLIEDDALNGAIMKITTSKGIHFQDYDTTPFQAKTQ
#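 20 nM HPGD preincubated 15 min at room temperature with compound in 50 mM Tris-HCl pH 8, 0.01% Tween 20. Started with 1 mM NAD+ and 30 uM prostaglandin E2; NADH fluorescence (360/450 nm) read 5 times over 30-s intervals, last minus first.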
# ALDH1A1 block: qHTS Assay for Inhibitors of Aldehyde Dehydrogenase 1 (ALDH1A1); Purified ALDH1A1, NADH fluorescence, propionaldehyde substrate; Potency, µM (top dose mostly 75.3 µM), inactives show top-dose activity, negative = inhibition, most hits filed as inhibitors; 220,000 tested, 7.3% active; AID 1030, 2008; active = well fitted inhibition curve with a large enough effect, not every such curve was filed as active; inconclusive = small, poorly fitted or top-dose-only effect, or another doubt; inactive = no such curve, though single readings can be large or run the other way;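 note: plate controls were no enzyme wells and a reference inhibitor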
# HTT aggregate: qHTS Multiplex Assay to Identify Dual Action Probes in a Cell Model of Huntington: Aggregate Formation (GFP); AID 1688, 2009; Potency, µM (doses to about 46.1 µM), for inactives: at the highest dose activity change, negative = inhibition, usual class: inhibitors; 220,000 tested, 1.1% active; PC12 HttQ103-GFP aggregates, Acumen cytometry, 40 h; note: % is set by controls: 0 for no effect and ±100 for the full control effect; nearly all actives have a fitted effect of over 60% in size
#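 Aggregates are detected as GFP objects 1–25 µm with signal 6 STDEV over background in lysates of induced PC12 cells. These carry Huntingtin exon 1 with 103 glutamines fused to GFP under an ecdysone promoter; compounds titrated.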
# HTT ATP protect: qHTS Multiplex Assay to Identify Dual Action Probes in a Cell Model of Huntington: Cytoprotection (ATP). PC12 HTT-Q103 induced, cytoprotection, ATP luminescence, 40 h. Potency, µM (highest dose often 56.4 µM), inactives show cytoprotection (ATP increase), hits mostly activators. 230,000 tested, 0.14% active. AID 1471, 2008; note: % of control where 0% means no effect; nearly all actives have a fitted effect of over 45% in size
#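 Stable PC12 Q103-GFP cells in serum-supplemented, phenol red-free DMEM; induction by tebufenozide at 100 nM final; compound dose series; cell viability quantified luminescently from ATP.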
# * hit, by the source's call; ? = inconclusive; / = not tested or not shown; [ ] = remark or other dose. Unless noted, calls come from the whole dose curve; as a rule, active = well fitted curve in the direction sought with a large enough effect; inconclusive = small, poorly fitted or top-dose-only effect, or another doubt; inactive = no such curve, though single readings can be large; an effect the other way counts as inactive or inconclusive. Potency is the fitted concentration of half-maximal effect.
SMILES,Lamin A splicing,HPGD block,ALDH1A1 block,HTT aggregate,HTT ATP protect
COc1ccc(-c2nc3sc(CCNC(=O)c4ccco4)c(C)n3n2)cc1,0%[46 µM],/,/,/,/
O=c1n(Cc2cc3c(cc2Cl)OCO3)c(=O)n2n1CC[C@H]1/C(=N\OC[C@@H](O)COCc3ccco3)[C@H]3O[C@@H]3[C@@H](O)[C@@H]12,/,/,-5%[13.5 µM],/,-13%[10 µM]
O=C(Nc1ccc(Cl)cc1)N1CCN(c2ccc3nnc(-c4ccc(F)cc4)n3n2)CC1,?,?,28µM*,22µM*,-14%[10 µM]
O=C(Cc1ccccc1F)Nc1nc(-c2cccnc2)cs1,/,/,25µM*,?,-87%[10 µM]
Cc1ccc(C(=O)O/N=C(\c2ccccc2)c2cccnc2)cc1,-14%,-8%,?,12%,-2%[10 µM]
C/C(Cn1cnc([N+](=O)[O-])n1)=N\NC(=O)c1ccc(Br)cc1,2%,-12%,14µM*,28%,-11%[10 µM]
CCOc1ccc(CNC(=O)C2CCN(C(=O)N3CC(CC)Oc4ccc(C)cc43)CC2)cc1OC (configuration not stated),2%[46 µM],/,/,/,/
CSc1nc2nc3c(cc2c(=O)n1-c1ccccc1)COC(C)(C)C3,20%[46 µM],/,14µM*,/,/
CC(C)CNC(=S)NC(=O)c1ccc(Cl)cc1Cl,-16%,/,22µM*,-2%,-10%[10 µM]
O=C(/C=C/c1ccco1)NCCc1ccccc1,/,/,22µM*,5%,3%
O=C(c1ccc(C(F)(F)F)cc1)N1CCCCC1,-7%,2.8µM*,-3%,-8%,2%
CN1/C(=C\C=C2/C(=O)Oc3ccccc3C2=O)C(C)(C)c2ccccc21,?,-12%,-1%,7.9µM*,/
Cc1ccc(S(=O)(=O)N[C@H]2COC(=O)C/C=C\[C@@H](C)COC(=O)C/C=C\[C@@H]2C)cc1,/,/,-15%[13.5 µM],/,-18%[10 µM]
Cc1ccccc1CNC(=O)c1c(C)oc2c1C1=NCCN1C=N2,12%[46 µM],/,/,/,/
CCOc1ccccc1C(C(=O)NC1CCCC1)N(Cc1ccco1)C(=O)CNC(=O)c1ccco1 (configuration not stated),-15%,-6%,1.8µM*,-3%,21%[10 µM]
Cc1ccc(/C=C/S(=O)(=O)Nc2ccc(C)cc2)cc1,8%[46 µM],/,-2%,-23%,19%[10 µM]
C=CCN1C(=O)C(CC(=O)Nc2ccc(C)cc2)SC1=Nc1c(C)n(C)n(-c2ccccc2)c1=O (configuration not stated),-4%,-5%,2%,30%,-6%
CCOP(=O)(O)c1ccccc1OCCOCCOc1ccccc1P(=O)(O)OCC,8%,2%,4µM*,7%,11%[10 µM]
CCn1c(C(=O)NCc2ccccn2)cc2sccc21,-7%,18µM*,6%,-14%,10%[10 µM]
N=C1/C(=C\c2ccc(SCc3ccco3)o2)C(=O)N=C2SC=NN12,8%,25µM*,7.9µM*,-6%,-61%
Cc1ccsc1C1NC(=O)c2c(sc3c2CCCC3)N1 (configuration not stated),-1%,?,?,28µM*,21%[10 µM]
c1ccc(C(c2ccccc2)N2CCN(c3nc4ccccc4n4cnnc34)CC2)cc1,?,/,14µM*,-14%,-27%
CCN(CC)CCOc1ccc(-c2nc3cc(Cl)ccc3s2)cc1,/,/,/,?,-96%
CCOc1ccccc1NC(=O)c1cc2c(=O)oc3ccccc3c2s1,6%[46 µM],/,/,/,/
CC1CCN(C(=O)CSc2ccc(-c3ccc(F)cc3)nn2)CC1,?,10µM*,-2%,-13%,-5%
SMILES,Lamin A splicing,HPGD block,ALDH1A1 block,HTT aggregate,HTT ATP protect
COc1ccc(CNC(=O)c2ccc3nc(C(C)C)oc3c2)cc1OC,0%[46 µM],/,/,/,/
COc1ccc(Br)cc1CNC(=O)C1CCN(S(=O)(=O)N2CCCCC2)CC1,7%[0.0737 µM],-7%,13µM*,-15%,20%[0.074 µM]
O=C(c1ccccc1F)N1CCN(c2ccc([N+](=O)[O-])c(NCc3cccnc3)c2)CC1,/,/,7.9µM*,8%[9.22 µM],4%[10 µM]
Cc1ccc(-n2ncc3c(=O)n(CC(=O)NCc4ccco4)cnc32)cc1C,?,?,?,-12%,-16%[10 µM]
Cc1ccsc1-c1nc(CSCC(=O)N2CCN(c3ccccc3)CC2)c(C)o1,-18%,?,?,13µM*,10%
CC(=O)Nc1c(C)nn(-c2ccccc2)c1N1CCC(C(=O)Nc2ccc(Cl)cc2C)CC1,4%[46 µM],/,/,/,/
COc1ccc(C2NC(=O)NC(C)=C2C(=O)Nc2cccc(C)c2C)cc1 (configuration not stated),-5%,4%,2.8µM*,-7%,-10%
Cc1ccc(N(C)C(=O)N2CCN(S(=O)(=O)c3ccc(C)cc3)CC2)cc1,-6%,-11%,-7%,13%,-8%
O=c1c2c([N+](=O)[O-])cc([N+](=O)[O-])cc2sn1-c1ccc(Br)cc1,-15%,2.2µM*,1.4µM*,6%,5%[10 µM]
NC1=NC(=O)/C(=C/c2ccsc2)S1,-12%[46 µM],/,7%,-21%,-13%
O=C(c1ccc2c(Cl)c3c(nc2c1)CCCC3)N1CCN(c2ccc(F)cc2)CC1,?,-13%,-7%,-1%,/
CCCCn1cc(S(=O)(=O)c2ccc(Cl)cc2)c(=O)c2cc(F)c(N3CCCCC3)cc21,12%[46 µM],/,/,/,/
Cc1ccc(S(=O)(=O)n2nc(-c3ccc(Cl)cc3)nc2NCc2ccco2)cc1,-8%,-24%,3.5µM*,-28%,1%
CC(=O)N1CCc2cc(CNC(=O)Nc3ccc(Br)c(C)c3)ccc21,27%[46 µM],/,/,/,/
COc1cccc(C(=O)NCc2ccc3[nH]c(C)cc3c2)c1,/,/,28µM*,-3%,/
O=[N+]([O-])/C(C(Cl)=C(Cl)Cl)=C(\Nc1ccc(F)cc1)n1cncn1,?,28µM*,13µM*,-16%,-35%
CCOc1ccc(C(=O)NCC(c2ccc3c(c2)OCO3)N2CCOCC2)cc1 (configuration not stated),-6%[46 µM],/,/,/,/
CCOc1ccc2[nH]c(=O)c(C(c3nnnn3CC3CCCO3)N3CCc4ccccc4C3)cc2c1 (configuration not stated),12%,?,?,4%,-20%
CC1Cc2ccccc2N1CC(=O)NC(c1ccccc1)c1ccccc1 (configuration not stated),-9%,-8%,?,17%,9%[1.9 µM]
